Holding throughout (details): mRNA level, 48 h; actives raise or lower the signal
Read-out in experiment [1]: Forkhead box O1 (FOXO1), FOXO1 (gene 2308)
Description: LTEA_HepaRG_FOXO1: Life Technologies and Expression Analysis (LTEA) Assay for Forkhead box O1 (FOXO1) using HepaRG (AID 2283456). The method, boiled down:
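Differentiated human HepaRG cells in serum-free induction medium were exposed in duplicate for 48 h to eight half-log concentrations (top 100 uM, 0.5% DMSO). FOXO1 mRNA was measured by TaqMan qRT-PCR, normalised to ACTB, GAPDH and POLR2A, and fitted bidirectionally against DMSO.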

Read-out in experiment [2]: growth arrest and DNA damage 45 (GADD45A), GADD45A (gene 1647)
In words: LTEA_HepaRG_GADD45A: Life Technologies and Expression Analysis (LTEA) Assay for growth arrest and DNA damage 45 (GADD45A) using HepaRG (AID 2283458). In a few lines:
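Human HepaRG liver cells are treated in duplicate for 48 h with chemicals in 0.5% DMSO, highest concentration 100 uM. Expression is read by qRT-PCR and analyzed in both directions against vehicle.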

Read-out in experiment [3]: Forkhead box O3 (FOXO3), FOXO3 (gene 2309)
Description: LTEA_HepaRG_FOXO3: Life Technologies and Expression Analysis (LTEA) Assay for Forkhead box O3 (FOXO3) using HepaRG (AID 2283459). The method, boiled down:
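Differentiated human HepaRG cells in serum-free induction medium were exposed in duplicate for 48 h to eight half-log concentrations up to 100 uM in 0.5% DMSO. FOXO3 mRNA was quantified by qRT-PCR, normalized to ACTB, GAPDH and POLR2A, with bidirectional fitting versus DMSO.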

Read-out in experiment [4]: ABC Transporter (ABCB1), ABCB1 (gene 5243)
In words: LTEA_HepaRG_ABCB1: Life Technologies and Expression Analysis (LTEA) Assay for ABC Transporter (ABCB1) using HepaRG (AID 2283460). The method, boiled down:
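Differentiated human HepaRG cells, plated 48 h then switched to serum-free induction medium, were exposed in duplicate to eight half-log concentrations up to 100 uM in 0.5% DMSO for 48 h. ABCB1 mRNA was measured by TaqMan qRT-PCR, normalized to ACTB/GAPDH/POLR2A.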

Read-out in experiment [5]: growth arrest and DNA damage 45 (GADD45B), GADD45B (gene 4616)
In words: LTEA_HepaRG_GADD45B: Life Technologies and Expression Analysis (LTEA) Assay for growth arrest and DNA damage 45 (GADD45B) using HepaRG (AID 2283461). In a few lines:
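Human HepaRG monolayers receive chemicals for 48 h at eight half-log concentrations, highest 100 uM, in 0.5% DMSO. Expression is measured by TaqMan qRT-PCR and normalized to ACTB, GAPDH and POLR2A.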

Read-out in experiment [6]: ABC Transporter (ABCC3), ABCC3 (gene 8714)
In words: LTEA_HepaRG_ABCC3: Life Technologies and Expression Analysis (LTEA) Assay for ABC Transporter (ABCC3) using HepaRG (AID 2283462). The method, boiled down: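 Transcriptional change of ABCC3 in HepaRG after 48 h treatment, determined by qRT-PCR normalized to endogenous controls. Concentrations spanned eight half-log steps to 100 uM in 0.5% DMSO.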

Read-out in experiment [7]: ABC Transporter (ABCB11), ABCB11 (gene 8647)
Description: LTEA_HepaRG_ABCB11: Life Technologies and Expression Analysis (LTEA) Assay for ABC Transporter (ABCB11) using HepaRG (AID 2283463). In a few lines:
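Differentiated human HepaRG cells were exposed for 48 h in serum-free induction medium to eight half-log concentrations up to 100 uM in 0.5% DMSO. ABCB11 mRNA was quantified by qRT-PCR, normalized to ACTB, GAPDH and POLR2A, and fitted bidirectionally versus DMSO.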

Read-out in experiment [8]: ABC Transporter (ABCC2), ABCC2 (gene 1244)
Description: LTEA_HepaRG_ABCC2: Life Technologies and Expression Analysis (LTEA) Assay for ABC Transporter (ABCC2) using HepaRG (AID 2283464). In a few lines: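 After plating and 48 h culture, HepaRG medium is replaced with serum-free induction medium and chemicals are added (8 concentrations, max 100 uM, 0.5% DMSO) for 48 h. Total RNA then undergoes qRT-PCR for ABCC2 with housekeeping normalization.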

Read-out in experiment [9]: Broad substrate specificity ATP-binding cassette transporter ABCG2 (Homo sapiens) (UniProt Q9UNQ0)
Description: LTEA_HepaRG_ABCG2: Life Technologies and Expression Analysis (LTEA) Assay for ABC Transporter (ABCG2) using HepaRG (AID 2283465). In a few lines:
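Differentiated HepaRG cells in serum-free induction medium were exposed for 48 h, in duplicate, to eight half-log concentrations up to 100 uM in 0.5% DMSO. ABCG2 mRNA was measured by TaqMan qRT-PCR, normalized to ACTB, GAPDH and POLR2A, and fitted bidirectionally versus DMSO.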

The term AC50 denotes the concentration giving half of the maximal activity seen.

Active and inactive are the calls of the source. The calls were made as follows: active = hit-call score of the fitted dose curve at least 0.9, where 1 is the maximum; inactive = score below 0.9.

Broad substrate specificity ATP-binding cassette transporter ABCG2 (Homo sapiens), sequence (Q9UNQ0 whole entry, looked up): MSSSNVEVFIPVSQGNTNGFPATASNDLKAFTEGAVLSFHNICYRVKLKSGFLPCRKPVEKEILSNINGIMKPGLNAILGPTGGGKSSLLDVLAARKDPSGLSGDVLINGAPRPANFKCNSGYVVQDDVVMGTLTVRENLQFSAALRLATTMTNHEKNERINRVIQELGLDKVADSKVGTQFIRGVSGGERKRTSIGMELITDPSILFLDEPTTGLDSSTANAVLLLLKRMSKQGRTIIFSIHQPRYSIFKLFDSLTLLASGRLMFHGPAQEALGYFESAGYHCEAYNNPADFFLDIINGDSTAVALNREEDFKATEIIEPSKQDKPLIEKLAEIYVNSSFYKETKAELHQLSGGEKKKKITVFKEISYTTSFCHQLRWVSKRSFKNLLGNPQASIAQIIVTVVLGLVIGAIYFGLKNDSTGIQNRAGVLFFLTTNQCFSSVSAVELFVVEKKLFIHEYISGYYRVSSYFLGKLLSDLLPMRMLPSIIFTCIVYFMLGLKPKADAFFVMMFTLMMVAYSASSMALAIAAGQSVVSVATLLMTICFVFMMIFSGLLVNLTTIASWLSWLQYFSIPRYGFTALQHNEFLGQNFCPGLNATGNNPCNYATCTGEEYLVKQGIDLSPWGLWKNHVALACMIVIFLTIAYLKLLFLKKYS

As for `C=CN1CCCC1=O`, the compound was classed as inactive in experiment [1], in [2], in experiment [3], in [4], in [5] and in experiment [6]. Besides, the outcome in experiment [7], in experiment [8] and in experiment [9] was inactive.

Take `OCC(CO)(CO)CO`: the result in experiment [1], in experiment [2], in [3], in experiment [4], in [5] and in [6] was inactive. The compound was classed as inactive in experiment [7], in experiment [8] and in experiment [9].

Regarding `COCc1nnc(-c2ccc[n+]([O-])c2)n1-c1c(Cl)c(Cl)cc2[nH]c(=O)c(=O)[nH]c12`, the compound was called inactive in [1], in experiment [2], in experiment [3], in [4], in [5] and in experiment [6]. For the same compound, the outcome in [7], in experiment [8] and in experiment [9] was inactive.

On to `Cc1ncc([C@@H](CCCCCCc2ccc3c(n2)NCCC3)CC(=O)O)cn1`, for which the call in [1], in experiment [2], in [3], in [4], in experiment [5] and in [6] was inactive. The compound was classed as inactive in [7], in [8] and in [9].

As for `CC(C)CCCCCCOC(=O)C1CCCCC1C(=O)OCCCCCCC(C)C` (centres undefined), the result in [1], in experiment [3], in [4], in [5], in [6] and in experiment [7] was inactive. The compound was called inactive in experiment [8] and in [9]. The AC50 in experiment [2] was 0.00316 µM (active).

As to `NC(=O)NN=Cc1ccc([N+](=O)[O-])o1`, the compound was classed as inactive in [1], in experiment [2], in [3], in experiment [4], in [5] and in [6]. The compound was called inactive in experiment [7] and in experiment [9]. For the same compound, in experiment [8], the AC50 was 50 µM (active).

With `Cc1nccn1-c1ccc(Sc2cccc(C3(C(N)=O)CCOCC3)c2)cc1`, the concentration at half-maximal activity (AC50) in [1] was 9.73 µM (active); in experiment [2] it was 10.9 µM (active); in experiment [4], 21 µM (active); in experiment [5], 27.3 µM (active); in experiment [6], 3.65 µM (active); in [7], 9.74 µM (active). Besides, the results for the concentration at half-maximal activity (AC50) in experiment [8] and in [9] were 19.9 µM (active) and 31.2 µM (active), respectively. The compound was classed as inactive in experiment [3].

As for `CCCCCCCCCC`, the outcome in experiment [1], in experiment [2], in experiment [3], in experiment [4], in experiment [5] and in [6] was inactive. The call in [7], in experiment [8] and in experiment [9] was inactive.

In the case of `CCOC(N)=O`, the outcome in [1], in experiment [2], in experiment [3], in [4], in experiment [5] and in experiment [6] was inactive. Further, the result in [7], in experiment [8] and in experiment [9] was inactive.

Consider `OC[C@H]1O[C@@H]2O[C@H]3[C@H](O)[C@@H](O)[C@@H](O[C@H]4[C@H](O)[C@@H](O)[C@@H](O[C@H]5[C@H](O)[C@@H](O)[C@@H](O[C@H]6[C@H](O)[C@@H](O)[C@@H](O[C@H]7[C@H](O)[C@@H](O)[C@@H](O[C@H]1[C@H](O)[C@H]2O)O[C@@H]7CO)O[C@@H]6CO)O[C@@H]5CO)O[C@@H]4CO)O[C@@H]3CO`, for which the compound was called inactive in experiment [1], in experiment [2], in experiment [3], in experiment [4], in experiment [5] and in [6]. The compound was classed as inactive in experiment [7] and in experiment [8].

`CCCCCCCCCCCCCCO`: the compound was called inactive in [1], in experiment [2], in [3], in experiment [4], in experiment [5] and in experiment [6]. For the same compound, the result in [7], in experiment [8] and in experiment [9] was inactive.

In the case of `OCc1ccccc1`, the call in experiment [1], in [2], in experiment [3], in experiment [4], in [5] and in experiment [6] was inactive. For the same compound, the compound was classed as inactive in [7], in experiment [8] and in experiment [9].

For `CCCCOC(=O)c1ccccc1`, the result in [1], in experiment [2], in experiment [3], in [4], in experiment [5] and in [6] was inactive. Also, the result in experiment [7], in experiment [8] and in experiment [9] was inactive.

With `OC[C@H]1O[C@@](CO)(O[C@H]2O[C@H](CO)[C@@H](O)[C@H](O)[C@H]2O)[C@@H](O)[C@@H]1O`, the compound was called inactive in experiment [1], in experiment [2], in experiment [3], in [4], in experiment [5] and in experiment [6]. Also, the result in experiment [7] and in experiment [8] was inactive.

Consider `CCCCCOC(C)=O`, for which the compound was called inactive in [1], in experiment [2], in experiment [3], in [4], in experiment [5] and in experiment [6]. In addition, the result in experiment [7] and in experiment [8] was inactive.

Regarding `c1ccc2ncccc2c1`, the result in experiment [1], in experiment [2], in experiment [3], in [4], in experiment [5] and in experiment [6] was inactive. Moreover, the result in experiment [7] and in [8] was inactive.

Take `OC(Cn1cncn1)(Cn1cncn1)c1ccc(F)cc1F`: the compound was called inactive in experiment [1], in experiment [2], in experiment [3], in experiment [4], in experiment [5] and in [6]. For the same compound, the call in experiment [7], in experiment [8] and in experiment [9] was inactive.

The record behind these values is PubChem BioAssay (EPA / NIEHS).
